# Rac1 act GTP bind: alters GTP binding to activated mutant human Rac1; P63000; GST-Rac1 activated beads, fluorescent GTP binding, flow cytometry; actives lie on both sides; 100% means binding = to untreated wells; percent activity (GTP binding), % at 10 µM; 0.11% of 190,000 active; AID 764;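 active = GTP binding at least 20 percentage points away from the 100% baseline, in either direction, so actives lie on both sides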
# Rab2 wt GTP: changes GTP binding to wildtype dog Rab2A, up or down; AID 760; GTP binding activity, % at 10 µM; 0.19% of 190,000 active; GST-Rab2 wt beads, Bodipy-GTP binding, flow cytometry;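 active = GTP binding activity at least 20 points away from 100%, either lowered or raised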;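 note: 0% = beads with excess unlabeled GTP and 100% = no-compound control corrected for plate trend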
# Rac1 wt GTP bind: human Rac1 wildtype GTP binding, inhibitors and activators; P63000; GST-Rac1 beads, fluorescent GTP binding, flow cytometry; actives lie on both sides; 0 = cold GTP competed, 100 = untreated; GTP binding activity (% of control), % at 10 µM; 0.27% of 190,000 active; AID 757;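 active = GTP binding activity at least 20 points away from the 100% control level, either lower or higher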
# Rab7 wt modul: dog Rab7 wildtype GTP binding, inhibitors and activators. GST-Rab7 beads, fluorescent GTP binding, flow cytometry; actives lie on both sides; untreated = 100%, excess cold GTP = 0%. GTP binding activity (percent of control), % at 10 µM. 0.055% of 190,000 active;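 active = fluorescent GTP binding to Rab7 beads changed by at least 20 points from the 100% baseline, either direction, mostly lower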;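 note: median green fluorescence of bound Bodipy-FL-GTP per Rab7 bead population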
# Cdc42 wt: modulators (inhibitors or activators) of GTP binding to human Cdc42 wildtype; P60953; GST-Cdc42 beads, Bodipy-GTP binding, flow cytometry; actives lie on both sides; percent activity (GTP binding), % at 10 µM; 0.2% of 190,000 active; AID 761;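 active = percent activity GTP binding at least 20 points away from the 100% baseline, either down as inhibitor or up as activator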;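 note: median bead fluorescence of bound Bodipy-FL-GTP at 100 nM; 0% = excess unlabeled GTP control and 100% = no compound control; below 100% means less GTP binding so inhibitor and above means activator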
# Target sequence (P60953 whole entry, looked up): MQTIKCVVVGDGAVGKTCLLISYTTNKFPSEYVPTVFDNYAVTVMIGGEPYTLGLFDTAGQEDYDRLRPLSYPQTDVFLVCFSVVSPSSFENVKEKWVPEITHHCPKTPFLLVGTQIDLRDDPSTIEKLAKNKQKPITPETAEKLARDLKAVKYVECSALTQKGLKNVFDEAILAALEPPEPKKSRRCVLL
# HRas wt GTP bind: changes GTP binding to wildtype human HRas | P01112 | GST-Ras wt beads, Bodipy-FL-GTP binding, flow cytometry; actives lie on both sides | GTP binding activity, % at 10 µM | 0.14% of 190,000 active | AID 759;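 active = GTP binding activity at least 20% away from the 100% baseline, either lowered as inhibitor or raised as activator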;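 note: 0% = unlabeled GTP competition control and 100% = no-compound control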
# Target sequence (P01112 whole entry, looked up): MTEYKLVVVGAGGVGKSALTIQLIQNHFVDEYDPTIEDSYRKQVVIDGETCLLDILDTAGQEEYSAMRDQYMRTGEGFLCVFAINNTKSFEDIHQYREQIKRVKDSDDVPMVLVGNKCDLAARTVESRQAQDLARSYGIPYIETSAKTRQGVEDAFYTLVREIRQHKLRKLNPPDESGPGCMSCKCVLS
# Numbers without * were called inactive; [ ] = dose if it differs, or a comment. Compounds with a hit are over-represented: about 0.4% of the library has one in this group of screens.
SMILES,Rac1 act GTP bind,Rab2 wt GTP,Rac1 wt GTP bind,Rab7 wt modul,Cdc42 wt,HRas wt GTP bind
COc1ccc(-c2nnc(S/C(=C/c3ccc(Cl)cc3)C(=O)O)o2)cc1,73.0*,75.0*,81.0,85.0,74.0*,83.0
O=S(=O)(Cc1ccccc1Cl)NCCc1ccccc1,98.0,97.0,101.0,98.0,98.0,97.0
Cc1ccc(-n2c(-c3cnccn3)n[nH]c2=S)c(Br)c1,80.0,82.0,81.0,84.0,79.0*,80.0
O=C(O)c1ccccc1OCCOc1ccccc1,132.0*[activator],130.0*[activator],157.0*[activator],123.0*[activator],138.0*[activator],123.0*[activator]
COc1ccc(-c2noc(CCC(=O)N3CCN(c4cc(C)ccc4C)CC3)n2)cc1,75.0*,78.0*,82.0,85.0,80.0,82.0
CCOc1ccc(NCc2ccccc2OCc2cccc(F)c2)cc1,115.0,113.0,129.0*[activator],106.0,115.0,114.0
COc1ccc(CNC(=O)c2noc(C)c2[N+](=O)[O-])cc1,95.0,94.0,97.0,98.0,95.0,93.0
Cc1cc(C)c(C(CC(=O)c2cccs2)C(C#N)C#N)c(C)c1 (stereo not drawn),100.0,99.0,107.0,102.0,102.0,101.0
COCc1c(Br)c(C)nc(OCC(=O)N/N=C/c2cc(C)n(-c3ccc([N+](=O)[O-])cc3)c2C)c1C#N,96.0,98.0,102.0,98.0,101.0,98.0
CCOP(=O)(OCC)c1nc(-c2ccc(Cl)cc2Cl)oc1N1CCOCC1,96.0,95.0,100.0,99.0,95.0,97.0
O=C(CSc1nnc(-c2cccs2)o1)c1cccs1,95.0,96.0,96.0,97.0,97.0,98.0
CC(C)c1onc(C(=O)NC2CCCCC2)c1[N+](=O)[O-],99.0,95.0,101.0,102.0,95.0,98.0
O=C1NC(=Nc2ccc(O)cc2)S/C1=C/c1ccco1,93.0,93.0,95.0,94.0,95.0,93.0
NS(=O)(=O)c1cccc(NS(=O)(=O)c2ccc(/C=C/C(=O)OCC(=O)c3ccccc3)cc2)c1,93.0,97.0,93.0,103.0,90.0,97.0
CC(=O)N1CCN(CC(=O)Nc2c(Cl)ccc(C)c2Cl)CC1,94.0,98.0,96.0,94.0,98.0,95.0
O=C(OCc1ccccc1)c1cccnc1Cl,93.0,99.0,96.0,106.0,94.0,98.0
NC(N)=NS(=O)(=O)c1ccc(NC(=S)NC(=O)c2ccc3c(c2)OCO3)cc1,105.0,114.0,123.0*[activator],100.0,109.0,111.0
CCOC(=O)c1cc2c(N)c(C(=O)c3ccc(Br)cc3)sc2[nH]c1=O,79.0*,71.0*,64.0*,90.0,71.0*,74.0*
COCCNC(=S)NNC(=O)c1ccc(-n2cnnn2)cc1,99.0,103.0,104.0,110.0,106.0,104.0
Cc1ccccc1C(=O)NNC(=O)Nc1ccccc1,95.0,97.0,100.0,94.0,93.0,97.0
Cc1cc(NC(=O)CSc2nc(-c3ccccc3)c(C#N)c(=O)[nH]2)no1,76.0*,78.0*,77.0*,77.0*,75.0*,75.0*
CCOC(=O)N1CCN(/C=C(\C#N)c2nc3ccccc3s2)CC1,118.0,129.0*[activator],124.0*[activator],120.0*[activator],114.0,121.0*[activator]
COc1ccc2nc(/C(C#N)=C\c3ccc(C(=O)O)cc3)[nH]c2c1,85.0,86.0,77.0*,96.0,78.0*,86.0
CCOC(=O)c1c(NC(=O)CSc2nnc(Cc3ccccc3)o2)sc(C(C)=O)c1C,99.0,103.0,102.0,96.0,103.0,103.0
Cc1ccc(N=Nc2c(N)[nH]n3c(=O)c4c(nc23)CCCC4)cc1,86.0,82.0,75.0*,91.0,86.0,86.0
SMILES,Rac1 act GTP bind,Rab2 wt GTP,Rac1 wt GTP bind,Rab7 wt modul,Cdc42 wt,HRas wt GTP bind
CC(C)C(NCc1c(Cl)cccc1Cl)C(=O)O (stereo not drawn),114.0,115.0,124.0*[activator],112.0,118.0,114.0
COc1cccc(N=Nc2c(N)[nH]n3c(=O)cc(-c4ccccc4)nc23)c1,91.0,88.0,93.0,94.0,92.0,92.0
CN(C(=O)COC(=O)c1cc(NS(=O)(=O)c2cc([N+](=O)[O-])ccc2Cl)ccc1O)C1CCCCC1,93.0,92.0,95.0,94.0,95.0,96.0
Cc1ccc(C)n1N1C(=O)/C(=C\c2ccc(Cl)cc2)SC1=S,91.0,92.0,92.0,96.0,92.0,95.0
COc1cc(/C=C2\SC(=Nc3ccc(O)cc3)NC2=O)cc(OC)c1O,86.0,83.0,72.0*,96.0,79.0*,84.0
O=S(=O)(Nc1cccc(-c2cn3cccnc3n2)c1)c1ccccc1,85.0,74.0*,70.0*,87.0,86.0,75.0*
O=C(COc1cc(Cl)ccc1Cl)Nc1nnc(CC(=O)N2CCOCC2)s1,86.0,72.0*,87.0,86.0,71.0*,70.0*
CCOc1cccc(CN2CCN(CCc3ccccc3)C(CCO)C2)c1O (stereo not drawn),85.0,89.0,88.0,98.0,87.0,85.0
Cc1ccc2sc(NNC(=O)c3cc(=O)c4ccccc4o3)nc2c1C,77.0*,85.0,83.0,100.0,81.0,85.0
CCOC(=O)c1sc(NC(=O)CSc2nnc(Cc3ccccc3)o2)c(C#N)c1C,76.0*,78.0*,81.0,83.0,85.0,83.0
COc1ccc(S(=O)(=O)n2oc(=O)cc2-c2ccccc2)cc1,90.0,79.0*,94.0,89.0,79.0*,83.0
COc1ccc2cc(C)c3nnc(SCc4cccnc4)n3c2c1,90.0,83.0,86.0,95.0,79.0*,82.0
COc1ccccc1/C=C1\SC(=S)N(CC(=O)Nc2nnc(C)s2)C1=O,93.0,91.0,90.0,94.0,90.0,92.0
Cc1[nH]n2c(=O)c3c(nc2c1-c1ccc(F)cc1)CCCC3,88.0,87.0,81.0,92.0,87.0,87.0
COc1ccc([N+](=O)[O-])cc1NC(=S)NC(NC(=O)Cc1ccc(OC)c(OC)c1)C(Cl)(Cl)Cl (stereo not drawn),79.0*,55.0*,74.0*,90.0,54.0*,57.0*
Cc1ccc(N=Nc2c(N)[nH]n3c(=O)cc(C)nc23)cc1,88.0,81.0,75.0*,92.0,88.0,87.0
COc1cc([N+](=O)[O-])cc(/C=N/NC(=O)c2ccc(NC(=O)c3ccc(C)cc3)cc2)c1O,80.0,78.0*,81.0,83.0,83.0,80.0
N#CCc1c(C#N)c(N)nc(N2CCN(C=O)CC2)c1C#N,86.0,77.0*,73.0*,89.0,78.0*,79.0*
C=C(C)COc1ccc(-c2n[nH]c(C)c2-c2ccc(Br)cc2)c(O)c1,92.0,94.0,79.0*,95.0,84.0,88.0
COc1cc(O)c(/C=N/NC(=O)c2ccncc2)c(OC)c1[N+](=O)[O-],94.0,95.0,97.0,93.0,95.0,95.0

# Compound activity as filed in PubChem.
